# Source: PubChem BioAssay AID588855 (National Center for Advancing Translational Sciences (NCATS), 2011)
# Among all 410,000 compounds or so, about 5,000 (1.2%) were called active. Where a call stands in place of a potency, no number is given. Another 13% or so got no clear call; they are omitted. The sample holds actives, similar compounds and a random draw of the others, so the mix is not that of the screen. The call rests on the fitted dose curve; in most records, active means well fitted inhibition curve with a large enough effect; inconclusive means small, poorly fitted or top-dose-only effect; inactive means no such curve, though single readings can be large or run the other way.
# Assay: qHTS for Inhibitors of TGF-b; further: nearly all actives have a fitted effect of over 65% in size
# Conditions: HepG2 CAGA-GFP TGF-b/SMAD3 reporter, GFP fluorescence, 18 h, TGF-beta stimulated, 500 pg/mL final; series mostly up to 46.1 µM
# Procedure, shortened: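 TGF-beta reporter screen: HEPG2 CAGA-GFP, 1% FBS, 500 pg/mL TGF-beta final, 18 h; per-cell GFP summed per well; curves fitted and categorized by class.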
# Potency means the concentration at half of the fitted maximal effect.
row,Compound,Potency
1,CN(C)C1=C2C=CC=CC2/C(=C2/C=Cc3ccccc32)C=C1 (configuration not stated),inactive
2,CC(=O)c1ccc(-c2cnc3c(NC=O)cc(-c4cccc(NS(C)(=O)=O)c4)cn23)cc1,7.08 µM (active)
3,COc1ccc(-c2onc(C)c2C)cc1S(=O)(=O)NCCc1ccccc1,inactive
4,Cc1ccc(CCNC(=O)c2nnc(Cc3cccc(F)c3)o2)cc1,inactive
5,Cc1ccn2c(Nc3ccc4c(c3)OCCO4)c(-c3ccc(C)s3)nc2c1,inactive
6,CCOC(=O)c1c(-c2ccccc2)oc2cc(Br)c(O)c(C=O)c12,inactive
7,C/C(=N\Nc1ccc(Cl)nn1)c1ccccc1O,1.26 µM (active)
8,Cn1c(NCc2cccnc2)nc2cc(-c3ccc(F)cc3)sc2c1=O,inactive
9,CCCN(CCC)CCCNC(=O)Cn1cc2c(n1)-c1c(oc(C(=O)N3CCCC3)c1C)CC2,inactive
10,Cc1ccccc1S(=O)(=O)N1[C@@H](c2cccc(Cl)c2)C(C(=O)OC(C)(C)C)=CC[C@H]1c1ccc(Cl)cc1,inactive
11,CC1=C(c2ccc(C)cc2)S(=O)(=O)NC1=NCCCN1CCN(c2cc(C)ccc2C)CC1,20 µM (active)
12,Cc1nn(-c2ccc(F)cc2)c(-n2cccc2)c1C(=O)N1CCN(c2ccccc2)CC1,inactive
13,C=COC(=O)N1CCN(/[N+]([O-])=N/Oc2ccc([N+](=O)[O-])cc2[N+](=O)[O-])CC1,10 µM (active)
14,CCOC(=O)c1c(NC(=O)/C(C#N)=C/c2ccccc2)sc2c1CCC2,inactive
15,COc1cc(Br)cc2cc(S(=O)(=O)c3ccccc3)c(=O)oc12,inactive
16,Cc1ccc(S(=O)(=O)N2[C@@H](c3cccc(Cl)c3)C(C(=O)O)=CC[C@H]2c2ccc(Cl)c(Cl)c2)cc1,15.8 µM (active)
17,O=C(c1ccco1)N(Cc1cccs1)c1ccc(O)cc1,inactive
18,COc1ccc(N(C)C(=O)CCS(=O)(=O)c2cccc3nsnc23)cc1,inactive
19,N#Cc1ccc[n+](CC(=O)c2ccc(O)c(O)c2)c1,inactive

row,Compound,Potency
1,CCOC(=O)c1ccccc1NC(=O)c1nn(-c2ccc(OC)c(Cl)c2)c(=O)c2c1c1ccccc1n2C,inactive
2,Cc1cccc(C)c1NC(=O)N1CC(C)OC(C)C1 (configuration not stated),inactive
3,Cc1ccc(NC(=O)NNC(=O)c2sccc2-n2cccc2)cc1,inactive
4,COc1ccc(Cn2c(C(=O)O)c(CNCc3cccc(OC)c3)c3ccc(C)cc32)cc1,inactive
5,COc1ccc(N2CCN(c3nc(-c4ccccc4F)nc4ccccc34)CC2)cc1,inactive
6,Cc1ccc(NC(=O)CCNC(=O)c2ccc([N+](=O)[O-])cc2)cc1S(=O)(=O)N1CCOCC1,inactive
7,CCc1ccc(NC(=O)c2nn(-c3ccc(C)cc3)c(=O)n(C)c2=O)cc1,inactive
8,O=C(NC1(C(F)(F)F)N=C(c2ccccc2)N(C2CCCCC2)C1=O)c1ccccc1F (configuration not stated),inactive
9,O=C(CCc1ccc(O)cc1)NN=Cc1cc(Br)ccc1O,inactive
10,CCc1ccc(NC(=O)CSc2nc3c([nH]c4ccccc43)c(=O)n2-c2cccc(OC)c2)cc1,inactive
11,CCOc1ccc(CCNC(=O)Cn2nc(CC)n3c(cc4sc(CC)cc43)c2=O)cc1OCC,inactive
12,CN(Cc1ccccc1)S(=O)(=O)c1nnc(NC(=O)c2ccccc2F)s1,inactive
13,CSc1nc(=O)c2c(n1C)NC(=O)CC2c1ccccc1OC(C)C (configuration not stated),inactive
14,COc1ccc(CN2CCCC(N3CCc4ccccc4C3)C2)c(O)c1 (configuration not stated),inactive
15,O=C(CCC(=O)N1CCN(S(=O)(=O)c2ccc(Cl)cc2)CC1)NCc1cccc(C(F)(F)F)c1,7.08 µM (active)
16,C[C@@H](CN1CCC[C@H]1CN1C(N)=NC[C@@H]1Cc1ccccc1)N1C[C@@H](Cc2ccccc2)N(CCCC2CCCC2)C1=N,inactive
17,CCc1ccc(-n2nc(C)c3c(C)cc(=O)n(CC(=O)Nc4ccc(F)cc4C)c32)cc1,inactive
18,COc1ccc(Br)cc1C1CC(=O)Nc2c1c(C)nn2-c1nc(C)cc(C)n1 (configuration not stated),inactive
19,O=C(Nc1ccccn1)C1CCN(S(=O)(=O)c2ccccc2)CC1,inactive

row,Compound,Potency
1,O=C(/C=C/Nc1ccccc1)c1cnc(-c2ccccc2)s1,inactive
2,CCNC(=S)N1CCN(c2ncccn2)CC1,inactive
3,Cc1ccc(NC(=O)C(Cc2ccccc2)NS(=O)(=O)c2ccc3c(c2)oc(=O)n3C)cc1C (configuration not stated),inactive
4,O=C1/C(=C\c2ccc([N+](=O)[O-])cc2)CS(=O)(=O)C/C1=C/c1ccc([N+](=O)[O-])cc1,6.31 µM (active)
5,CC(NC(=S)Nc1ccccc1)C1COc2ccccc2O1 (configuration not stated),inactive
6,C/C(=N\NC(=O)CSc1nc2ccccc2c(=O)n1-c1ccccc1C)c1cccs1,inactive
7,COc1ccc(Cl)cc1NC(=O)C(C)Sc1nc2c(c(=O)[nH]1)CCCC2 (configuration not stated),inactive
8,COc1ccc(NC(=O)N(C)C[C@H]2Oc3ccc(NC(=O)C4CC4)cc3C(=O)N([C@H](C)CO)C[C@@H]2C)cc1,inactive
9,CCOC(=O)c1ccc(N2C(=O)c3n[nH]c(C)c3C2c2ccc(O)c(OC)c2)cc1 (configuration not stated),11.2 µM (active)
10,CCc1cc2c(cc3c(=O)n(CC(=O)NCCc4ccc(OC)c(OC)c4)ncn32)s1,inactive
11,CCCCN1C(=O)c2[nH]nc(-c3ccccc3O)c2C1c1cccc(OCc2ccccc2)c1 (configuration not stated),15.8 µM (active)
12,COc1cccc(CNc2nc(NCc3ccccc3OC)nc3ccsc23)c1,10 µM (active)
13,COc1ccc(C(=O)Nc2nonc2-c2ccc(OC)c(OC)c2)cc1Cl,inactive
14,O=C(c1ccc(S(=O)(=O)N2CCCC2)cc1)N1CCN(c2ccccc2F)CC1,inactive
15,Cc1noc(C)c1NC(=O)Nc1ccc2c(c1)C(=O)N([C@H](C)CO)C[C@H](C)[C@@H](CN(C)C(=O)Nc1ccccc1)O2,inactive
16,CCCCN(C)S(=O)(=O)c1ccc(C(=O)Nc2sc3c(c2C(N)=O)CC(C)(C)NC3(C)C)cc1,inactive
17,COC(=O)c1ccc2nc(-c3ccc(Cl)cc3)c(Cc3cccc(F)c3)n2c1,inactive
18,CC(C)CC(=O)Nc1nnc(S(=O)(=O)N(C)c2ccc(Cl)cc2)s1,inactive
19,O=C(CC(c1cccs1)N1Cc2ccccc2C1=O)Nc1ccc(F)cc1F (configuration not stated),inactive
